Bioassay records as filed in PubChem.
Many of the other results were omitted from the sample, so hits are more common in it than they were.
Shiga toxin inh: inhibitors of Shiga toxin in Vero cells; Vero cells, Shiga toxin protein synthesis inhibition reporter; inhibition, % at 38.7 µM; 9.2% of 290,000 active; AID 2315; in the data active = inhibition mostly above about 28%, no sharp cut-off; inactive = mostly below about 43%
Cycloheximide cs: counter-screen for Shiga toxin inhibitors: cycloheximide protein synthesis inhibition; cell reporter, cycloheximide protein synthesis inhibition counterscreen; AID 2314; 12% of 300,000 active; max response, %; in the data active = max response mostly above about 13%, no sharp cut-off; inactive = mostly below about 14%; also: read at 38.3 µM for the half of the compounds with a filed dose
AmpC detergent: AmpC beta-lactamase inhibition with detergent present. P00811. AmpC hydrolysis of nitrocefin, absorbance 480 nm, 0.01% Triton. Potency, µM (doses to about 114 µM), hits mostly inhibitors. 0.041% of 370,000 active; also: nearly all actives have a fitted effect of over 25% in size
Target sequence (P00811 whole entry, looked up): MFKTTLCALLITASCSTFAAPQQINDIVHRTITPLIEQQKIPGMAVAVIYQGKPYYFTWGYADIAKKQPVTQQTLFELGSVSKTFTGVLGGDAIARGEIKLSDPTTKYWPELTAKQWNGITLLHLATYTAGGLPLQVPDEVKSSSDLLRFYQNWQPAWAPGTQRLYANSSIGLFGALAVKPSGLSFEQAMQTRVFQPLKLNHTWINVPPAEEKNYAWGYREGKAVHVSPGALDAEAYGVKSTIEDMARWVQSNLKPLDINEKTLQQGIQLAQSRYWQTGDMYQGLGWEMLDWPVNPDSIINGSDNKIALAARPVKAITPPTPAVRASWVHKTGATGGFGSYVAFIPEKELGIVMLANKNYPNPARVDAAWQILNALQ
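20 mM phosphate pH 7.0 + 0.01% (detergent screen) or 0.0001% Triton X-100; 5.3 nM AmpC reagent; cpd preinc 15 min RT; nitrocefin (800 uM stock) to start; A480 q20 s × 4 min; Activity was normalised to no-enzyme and no-compound control wells.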
AmpC no deterg: blocks E. coli AmpC beta-lactamase in detergent-free assay; P00811; AmpC nitrocefin hydrolysis, absorbance 480 nm, 0.0001% Triton; Potency, µM (series often up to 57.1 µM), most hits filed as inhibitors; 0.52% of 330,000 active; AID 485341; also: nearly all actives have a fitted effect of over 20% in size
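AmpC (5.3 nM in the dispensed reagent) in 20 mM phosphate pH 7.0 with 0.01% (detergent screen) or 0.0001% Triton X-100 was preincubated with compounds for 15 min at room temperature. Nitrocefin was then added from an 800 uM solution, and hydrolysis was followed at 480 nm.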
NS1 function inh: inhibitors of influenza NS1 protein function | Potency, µM (titrated, usually from 46.1 µM) | 0.4% of 270,000 active; calls by dose curve; also: actives are rising curves; nearly all actives have a fitted effect of over 50% in size
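In this qHTS, NS1 from influenza A is expressed in budding yeast, where it slows growth. Cells are switched from glucose to 2% galactose medium (pH 6.0, -URA), treated with compound, and growth recovery is read at OD600.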
Hits are given with their value; i = inactive; ? = inconclusive; nt = no result shown; + = active, no number; ! = not confirmed by another sample. Unless noted, calls follow the shape of the dose curve; as a rule, active = well fitted curve in the direction sought with a large enough effect; inconclusive = small, poorly fitted or top-dose-only effect, or another doubt; inactive = no such curve, though single readings can be large; an effect the other way counts as inactive or inconclusive.

SMILES	Shiga toxin inh	Cycloheximide cs	AmpC detergent	AmpC no deterg	NS1 function inh
OC1(C(F)(F)F)CC(c2ccc3ccccc3c2)=NO1 (stereo not drawn)	48.1	38.1	i	i	i
COC(=O)c1c(NC(=O)c2ccc(C)o2)sc2c1CCCCC2	72.6	49.5	i	i	i
CC(NC(=O)COC(=O)Cc1ccc(-c2ccccc2)cc1)c1ccccc1 (stereo not drawn)	i	i	i	i	i
COc1cccc2c1C(=O)c1c(O)c3c(c(O)c1C2=O)C[C@@](O)(C(C)=O)C[C@@H]3O[C@H]1C[C@H](N)[C@H](O)[C@H](C)O1	42.4!	i	i	i	i
Cc1ccccc1-c1noc(CCC(=O)NC2CCCCC2)n1	i	i	i	i	i
O=C1C2CC=CCC2C(=O)N1Cc1nnc(-c2ccc(Cl)cc2)o1 (stereo not drawn)	70	26	i	i	i
Cc1ccc(CNC(=O)C2CCN(S(=O)(=O)c3ccc(F)cc3)CC2)cc1	nt	nt	i	nt	nt
Cc1ccc(CNC(=O)C(=O)NCC(c2ccco2)S(=O)(=O)c2ccc(C)cc2)cc1 (stereo not drawn)	nt	nt	i	nt	nt
c1ccc(-c2cn3c(n2)CCC3)cc1	i	i	i	i	i
CCSc1nnc(NC(=O)c2cccnc2Cl)s1	54.2	27.7	?	i	i
O=C(O)c1cccc(/C=C2/C[C@@H]3[C@@H](/C=C/[C@@H](O)C4CCCCC4)[C@H](O)C[C@@H]3O2)c1	i	i	nt	nt	nt
CC(C)c1ccc(NC(=S)NNC(=O)c2cccnc2)cc1	i	i	i	i	i
CC(C)CCNC(=O)c1cc2c(s1)-c1ccccc1S(=O)(=O)C2	i	16	i	i	i
COc1ccccc1C(=O)Nc1ccc2oc(-c3cccc4c(Br)cccc34)nc2c1	nt	nt	i	nt	nt
Cc1nn(CC(=O)OCC(=O)Nc2ccccc2[N+](=O)[O-])c(C)c1[N+](=O)[O-]	i	i	i	i	i
C/C(=N\NC(=O)c1nn(C)cc1Br)c1cccc(NC(=O)c2ccncc2)c1	84	50	i	i	i
NC(=S)Nc1nc2ccccc2s1	64	38	i	i	nt
Cc1ccc(/C=C/C(=O)c2nc3ccccc3[nH]2)cc1	67.6	44.5	i	i	i
CCOC(=O)N1CCN(CCC(=O)Nc2cccc(C)c2)CC1	i	i	i	i	i
CCOC(=O)Nc1ccc2c(c1)ncn2C1CCCCC1	82	27	i	i	i
CC(C)c1ccc(NC(=O)c2cc([N+](=O)[O-])ccc2N2CCOCC2)cc1	i	i	?	i	i
COCCCNC(=O)CN1C(=O)c2cccnc2Sc2ccccc21	nt	nt	i	nt	nt
Cc1cccc(C(=O)NC2CCCCCCC2)c1	78	45	?	i	i
Cc1ccc(-c2noc(/C=C/c3ccccc3)n2)cc1	i	19	i	i	i
O=C(N/N=C/c1cccs1)c1cccc(NC(=O)c2ccccc2Cl)c1	i	18	i	i	i
SMILES	Shiga toxin inh	Cycloheximide cs	AmpC detergent	AmpC no deterg	NS1 function inh
COc1ccccc1CNC(=O)Cc1csc2nc(-c3ccc(Cl)cc3)cn12	nt	nt	i	nt	nt
Cc1cc(C(=O)CSc2nnnn2C)c(C)n1CCc1ccc(F)cc1	i	i	i	i	i
Cc1ccsc1/C=N/NC(=O)c1ccccn1	47	62	i	i	i
O=C(Cc1ccc(S(=O)(=O)N2CCOCC2)s1)NCCOc1ccccc1	nt	nt	?	i	nt
O=C(Nc1nc2ccc(C(=O)N3CCCCC3)cc2s1)C1CCCCC1	i	i	i	i	i
C/C(=N/NC(=O)c1ccc2c(c1)OCCO2)c1ccc([N+](=O)[O-])cc1	21	15	i	i	i
O=C(NCc1ccco1)c1cccn2c(=O)c3cc4ccccc4cc3nc12	i	29.0	?	i	i
CCN(CC)c1ccc(/C=C(\C#N)C(N)=S)cc1	i	25	i	i	i
Cc1cc(-n2c(C)cc(C(=O)CSc3nnnn3-c3ccccc3)c2C)no1	i	i	?	i	i
CCN1CCN(c2ncnc3c2cnn3-c2ccc(C)cc2)CC1	nt	nt	i	nt	nt
O=C(Cc1ccccc1)Nc1nc(=O)c2ccccc2s1	i	i	i	i	i
CCOC(=O)c1[nH]c(C)c(C(=O)C(C)C)c1C	i	17	i	i	i
CN(Cc1cc(-c2ccccc2)on1)C(=O)c1cc(COc2c(F)cccc2F)on1	70	42	i	i	i
COc1cccc(/C=C2\SC(=S)N(CC3CCCO3)C2=O)c1 (stereo not drawn)	38	26	i	i	i
O=C(CN1CCN(Cc2ccccc2)CC1)N/N=C/C=C/c1ccccc1[N+](=O)[O-]	i	i	i	i	i
CC1CCN(C2=C(NS(=O)(=O)c3ccccc3)C(=O)c3ccccc3C2=O)CC1	i	20	i	i	i
COc1ccc(Cl)cc1NC(=O)C/C(C)=N/NC(=O)c1ccccc1Cl	nt	i	i	i	i
COc1cccc(/C=N/Nc2nc3ccccc3[nH]2)c1O	94.3	51.9	i	i	i
Cc1ccc(NC(=O)c2sc(N)nc2C)cc1	53.9	36.8	i	i	i
Cc1ccc(S(=O)(=O)N(C)C)cc1NC(=O)Nc1ccccc1	i	i	i	i	i
Cc1ccc2cc3c(nc2c1)N(Cc1ccco1)CC3	i	i	i	i	i
Cc1cc(/C=N/NC(=O)C(O)(c2ccccc2)c2ccccc2)c(C)n1-c1ccccc1	i	i	i	i	?
Fc1ccc(-c2nnn(Cc3ccc(F)cc3Cl)n2)cc1	105	24	i	i	i
Cc1ccc(N=c2c([N+](=O)[O-])nn(-c3ccc4c(c3)OCCO4)n2O)c(Cl)c1	89	35	i	i	nt
Fc1cccc2sc(N3CCCC3)nc12	89	43	i	i	i
SMILES	Shiga toxin inh	Cycloheximide cs	AmpC detergent	AmpC no deterg	NS1 function inh
Cc1ccc(/C=C/C(=O)Nc2ccc(N(C)C)cc2)o1	85	38	i	i	i
Nc1ccc(CSc2ccc(Cl)cc2)cc1	58.6	23.8	i	i	nt
CCN(CC)C(=O)c1cc2c(=O)n3ccccc3nc2s1	i	i	i	i	i
CC(=O)c1sc(NC(=O)CCS(=O)(=O)c2ccccc2)nc1C	58.2	56.7	i	i	i
COc1ccccc1C(=O)NNC(=O)c1ccc(C)cc1	i	20.4	i	i	i
Cc1ccc(N2NC(C)(c3cccs3)NC2=S)cc1 (stereo not drawn)	74	31	i	i	i
N[C@@H](CSSC[C@H](N)C(=O)O)C(=O)O	i	i	nt	nt	nt
S=C(NCCN1CCOCC1)Nc1ccc(Cl)cc1	i	i	i	i	i
O=C(Nc1nccs1)c1sc2cc(Cl)ccc2c1Cl	63.1	38.5	i	i	i
Cc1cccc(C(C)C)c1NS(=O)(=O)c1cn(C)nc1C	i	i	i	i	i
COc1ccc(-c2noc(-c3cccc(OC)c3OC)n2)cc1	nt	nt	i	nt	nt
CC(C)(CC(=O)O)CC(=O)NNc1ncccc1C#N	i	i	i	i	i
